These results are taken from PubChem BioAssay (NCATS).

Assay [1] has as its target Lysosomal acid glucosylceramidase (Homo sapiens) (UniProt P04062). The assay can be described thus: Glucocerebrosidase-p2 (AID 348; in the data active means potency below about 10 µM; further: potency means the concentration at half of the fitted maximal effect). The following applies: purified GBA, blue fluorogenic substrate, 40 min. Put shortly:
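Normal human glucocerebrosidase (0.2 nM) with blue fluorogenic substrate (80 uM final) in citrate/phosphate pH 5.9 with 10mM sodium taurocholate, 0.01% tween-20; 40 min RT, NaOH/glycine stop; fluorescence Ex 365/Em 440; AC50 from a titration from 0.6 nM upwards.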

Assay [2] in a line: AP1 Signaling Pathway (AID 357).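 Further: ME-180 reporter cells stimulated with EGF at its EC50 level; on the % scale 0 is the no-effect control and ±100 the full control effect.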 The following applies: ME-180 AP-1-bla reporter, EGF-induced, beta-lactamase ratio, 5 h; at 7.69 µM (top of the series) unless noted. Put shortly:
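Cells are seeded overnight, exposed to compound titrations and an EC50 level of EGF for 5 hours at 37 °C, then loaded with CCF4 dye for 2.5 hours. Beta-lactamase activity under the AP-1 element is read as a blue/green ratio.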

Assay [3] deals with Cytochrome P450 1A2 (Homo sapiens) (UniProt P05177). Nature of the assay: p450-cyp1a2 (AID 410; calls by dose curve; further: potency means the concentration at half of the fitted maximal effect;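 on activity change, negative = inhibition: -100% = full effect of reference inhibitor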). Particulars: recombinant CYP1A2, luciferin-ME demethylation, luminescence; series mostly up to 11.4 µM. Put shortly: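 O-Demethylation of luciferin 6' methyl ether by human CYP1A2 is monitored as luciferase luminescence. Substrate sits at Km (100uM); enzyme is 20nM. Values are scaled to 57 uM furafylline as maximal inhibition.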

Assay [4] is described as follows: NFAT Signaling Pathway (AID 444).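 Further: carbachol stimulus at about its EC50 of 1 µM final; on the % scale 0 is the no-effect control and ±100 the full control effect.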 The following applies: Jurkat NFAT-bla M1, carbachol, beta-lactamase ratio, 5 h; at 7.69 µM (top of the series) unless noted. An outline of the steps: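 Jurkat cells with NFAT-driven β-lactamase reporter and co-expressed M1 receptor, stimulated with carbachol (final 1 uM, ~EC50), compound titration, 5 h at 37 °C. CCF4 loaded 1 h at RT; 460/530 nm ratio gave %activity and AC50.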

The target of assay [5] is Glucocorticoid receptor (Homo sapiens) (UniProt P04150). The assay can be described thus: GR-GFP Redistribution (AID 450;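 active means compounds whose dose series gives a full or clear partial fitted curve of increased nuclear translocation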; further: potency means the concentration at half of the fitted maximal effect). Particulars: U2OS GR-GFP nuclear translocation, laser cytometry, 2 h.
Assay [6] has the same target. Nature of the assay: GR-EFC Redistribution (AID 451; calls by dose curve; further: potency means the concentration at half of the fitted maximal effect). The following applies: CHO-K1 GR-EFC translocation, beta-gal luminescence, 2 h. An outline of the steps: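 CHO-K1 cells expressing nuclear EA and GR-ED fragments of b-gal; compounds titrated up to 46 uM final, 2 h at 37 C. GR nuclear translocation read as complemented b-gal luminescence after 1 h RT detection.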

Assay [7] deals with Mitogen-activated protein kinase 10 (Mus musculus) (UniProt Q61831). Nature of the assay: JNK3 AlphaScreen Assay (AID 530).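 Further: kinase came from lysate of stimulated human HepG2 cells; signal reports phosphorylation of biotinylated GST-cJun 1-79 at Ser73 with 10 µM ATP; on the % scale 0 is the no-effect control and ±100 the full control effect.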 Particulars: JNK3 lysate, c-Jun phosphorylation; series mostly up to 57.1 µM. Put shortly:
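Activity was read by AlphaScreen after JNK3-containing HepG2 lysate (cytokine pre-activated) phosphorylated biotinylated GST-cJun with 10 uM ATP at room temperature. Phospho-Ser73 cJun antibody with Protein-A acceptor beads provided detection.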
On the technique in general: Alpha assays give light when donor and acceptor beads are brought close together.

The target of assay [8] is 3',5'-cyclic-AMP phosphodiesterase 4B (Homo sapiens) (UniProt Q07343). Nature of the assay: qHTS Assay for Inhibitors of PDE-IV (AID 607; active means well fitted activation curve with a large enough effect in the main read-out, with a control signal flat, not every such curve was filed as active; further: % of control where 0% means no effect). Particulars: HEK293 ACTOne CNG channel cells, membrane potential fluorescence; series mostly up to 22.9 µM. Put shortly: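 ACTOne HEK293 cells carry a modified cAMP-gated CNG channel and express endogenous PDE4; plated 1000 cells/well, compounds up to 22.9 uM final. Membrane-potential dye fluorescence (ex 535/em 590) was read; parental cells received 10 uM forskolin + 100 uM RO 20-1724.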
(In general: Quantitative high-throughput screening tests each substance at several concentrations.)

The target of assay [9] is Cytochrome P450 2C19 (Homo sapiens) (UniProt P33261). Nature of the assay: qHTS Assay for Inhibitors and Substrates of Cytochrome P450 2C19 (AID 899; active means well fitted curve in the direction sought with a large enough effect; an effect the other way counts as inactive or inconclusive; further: potency means the concentration at half of the fitted maximal effect; nearly all actives have a fitted effect of over 60% in size). Particulars: recombinant CYP2C19, luciferin-H EGE luminescence; series mostly up to 11.4 µM. Put shortly:
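Luminescent read-out of luciferin formed from Luciferin-H EGE (10uM, equal to KM). Enzyme 5nM in 50mM KPO4; compound added, 10 min at 37C, then NADPH regenerating system for 60 min at 37C. Full inhibition defined by 57uM ketoconazole.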

Assay [10] can be described thus: Stat Signaling Pathway (AID 446).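 Further: ME-180 cervical cancer cells given 40 pM IL-6 alongside compound; SIE-controlled beta-lactamase reporter measured as 460/530 nm FRET emission ratio; on the % scale 0 is the no-effect control and ±100 the full control effect.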 The following applies: ME-180 (cervical carcinoma) SIE beta-lactamase reporter, IL-6 stimulated, 5 h; at 7.69 µM (top of the series) unless noted. An outline of the steps:
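Compound effects on IL-6-induced STAT reporter activity were measured in ME-180 cells. After overnight culture, cells were co-treated with 40 pM IL-6 for 5 hrs before beta-lactamase substrate loading at room temperature.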

The target in assay [11] is Cytochrome P450 2D6 (Homo sapiens) (UniProt P10635). The assay can be described thus: qHTS Assay for Inhibitors and Substrates of Cytochrome P450 2D6 (AID 891; active means well fitted curve in the direction sought with a large enough effect; an effect the other way counts as inactive or inconclusive; further: nearly all actives have a fitted effect of over 60% in size; further: potency means the concentration at half of the fitted maximal effect). The following applies: recombinant CYP2D6, luciferin-ME EGE luminescence; series mostly up to 11.4 µM. Put shortly: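 Luminescent read-out of luciferin formed by 5 nM human CYP2D6 demethylating 30 uM Luciferin-ME EGE (Km level) over 60 min at room temperature after NADPH regeneration addition. Data normalized to full inhibition by 1.43 uM quinidine.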

The target of assay [12] is Tyrosyl-DNA phosphodiesterase 1 (Homo sapiens) (UniProt Q9NUW8). Nature of the assay: Confirmation Assay for Inhibitors of Tyrosyl-DNA Phosphodiesterase (TDP1) (AID 489007; active means well fitted curve in the direction sought with a large enough effect; an effect the other way counts as inactive or inconclusive; further: potency means the concentration at half of the fitted maximal effect; nearly all actives have a fitted effect of over 40% in size). The following applies: recombinant human TDP1 enzymatic activity, dose-response. An outline of the steps: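 Compounds are preincubated 15 min at room temperature with 1 nM recombinant human Tdp1. The reaction starts on adding 15 nM FITC-phosphotyrosine DNA substrate, runs 5 min, and is detected by AlphaScreen beads after 10 min.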

The structures appear in SMILES notation. A number with no mark means an inactive call. Inconclusive results are not listed. Activity calls are given as the source filed them. Unless noted, the call rests on the fitted dose curve; in most records, active means well fitted curve in either direction with a large enough effect (not every such curve was filed as active); inconclusive means small, poorly fitted or top-dose-only effect, or another doubt; inactive means flat fitted curve, though single readings scatter.

3',5'-cyclic-AMP phosphodiesterase 4B (Homo sapiens), sequence (Q07343 whole entry, looked up): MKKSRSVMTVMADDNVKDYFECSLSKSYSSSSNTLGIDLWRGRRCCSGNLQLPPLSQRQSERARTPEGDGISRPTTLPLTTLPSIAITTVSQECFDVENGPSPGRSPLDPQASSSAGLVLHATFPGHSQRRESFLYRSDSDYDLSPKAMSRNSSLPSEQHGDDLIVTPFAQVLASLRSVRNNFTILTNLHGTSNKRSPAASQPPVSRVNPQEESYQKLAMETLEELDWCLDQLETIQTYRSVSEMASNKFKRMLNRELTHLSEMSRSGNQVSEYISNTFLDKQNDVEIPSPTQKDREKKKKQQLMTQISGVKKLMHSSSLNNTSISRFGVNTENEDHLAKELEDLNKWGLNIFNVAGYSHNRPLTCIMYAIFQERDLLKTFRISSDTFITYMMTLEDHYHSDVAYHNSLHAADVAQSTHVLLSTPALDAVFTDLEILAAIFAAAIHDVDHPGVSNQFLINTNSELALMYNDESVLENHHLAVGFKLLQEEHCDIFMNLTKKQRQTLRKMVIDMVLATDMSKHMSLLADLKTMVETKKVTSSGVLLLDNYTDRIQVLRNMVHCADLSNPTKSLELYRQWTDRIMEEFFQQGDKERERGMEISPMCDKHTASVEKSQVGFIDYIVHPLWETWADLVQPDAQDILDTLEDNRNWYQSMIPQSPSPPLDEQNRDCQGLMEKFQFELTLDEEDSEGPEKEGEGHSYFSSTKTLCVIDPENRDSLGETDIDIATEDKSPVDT
Lysosomal acid glucosylceramidase (Homo sapiens), sequence (P04062 whole entry, looked up): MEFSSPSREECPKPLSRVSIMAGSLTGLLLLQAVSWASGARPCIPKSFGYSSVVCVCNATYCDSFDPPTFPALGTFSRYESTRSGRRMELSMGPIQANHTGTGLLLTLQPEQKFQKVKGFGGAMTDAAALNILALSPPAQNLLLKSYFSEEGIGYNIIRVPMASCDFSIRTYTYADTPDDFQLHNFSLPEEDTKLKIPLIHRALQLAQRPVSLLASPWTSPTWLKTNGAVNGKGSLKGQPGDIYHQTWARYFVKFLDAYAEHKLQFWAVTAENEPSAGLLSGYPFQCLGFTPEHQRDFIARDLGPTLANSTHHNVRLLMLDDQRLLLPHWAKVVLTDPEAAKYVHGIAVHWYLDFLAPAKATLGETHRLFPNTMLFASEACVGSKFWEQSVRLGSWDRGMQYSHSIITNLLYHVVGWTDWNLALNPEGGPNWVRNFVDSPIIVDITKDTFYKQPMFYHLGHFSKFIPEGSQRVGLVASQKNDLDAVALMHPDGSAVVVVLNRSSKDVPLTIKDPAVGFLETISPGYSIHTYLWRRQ
Glucocorticoid receptor (Homo sapiens), sequence (P04150 whole entry, looked up, the tested form may be a part): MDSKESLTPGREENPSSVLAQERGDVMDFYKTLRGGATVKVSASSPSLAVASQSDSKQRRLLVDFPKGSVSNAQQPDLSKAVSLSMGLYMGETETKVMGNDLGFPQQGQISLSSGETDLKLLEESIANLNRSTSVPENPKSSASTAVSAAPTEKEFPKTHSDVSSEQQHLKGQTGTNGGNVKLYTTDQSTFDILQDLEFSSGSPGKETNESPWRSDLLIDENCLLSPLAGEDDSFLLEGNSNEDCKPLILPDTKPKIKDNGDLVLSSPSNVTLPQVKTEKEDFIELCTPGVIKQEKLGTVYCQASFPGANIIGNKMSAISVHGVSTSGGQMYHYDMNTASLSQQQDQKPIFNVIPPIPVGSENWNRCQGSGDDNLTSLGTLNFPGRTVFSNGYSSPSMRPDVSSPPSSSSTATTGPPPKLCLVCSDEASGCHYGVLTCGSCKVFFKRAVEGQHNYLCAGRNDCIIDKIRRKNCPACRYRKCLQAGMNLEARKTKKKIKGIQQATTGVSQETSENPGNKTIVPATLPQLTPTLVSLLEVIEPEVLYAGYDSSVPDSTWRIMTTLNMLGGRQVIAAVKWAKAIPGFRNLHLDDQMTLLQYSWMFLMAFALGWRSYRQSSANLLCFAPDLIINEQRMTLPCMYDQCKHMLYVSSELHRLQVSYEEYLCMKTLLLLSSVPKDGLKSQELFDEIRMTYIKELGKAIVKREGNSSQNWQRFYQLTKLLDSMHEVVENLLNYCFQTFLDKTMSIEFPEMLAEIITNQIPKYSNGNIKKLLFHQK
Cytochrome P450 1A2 (Homo sapiens), sequence (P05177 whole entry, looked up): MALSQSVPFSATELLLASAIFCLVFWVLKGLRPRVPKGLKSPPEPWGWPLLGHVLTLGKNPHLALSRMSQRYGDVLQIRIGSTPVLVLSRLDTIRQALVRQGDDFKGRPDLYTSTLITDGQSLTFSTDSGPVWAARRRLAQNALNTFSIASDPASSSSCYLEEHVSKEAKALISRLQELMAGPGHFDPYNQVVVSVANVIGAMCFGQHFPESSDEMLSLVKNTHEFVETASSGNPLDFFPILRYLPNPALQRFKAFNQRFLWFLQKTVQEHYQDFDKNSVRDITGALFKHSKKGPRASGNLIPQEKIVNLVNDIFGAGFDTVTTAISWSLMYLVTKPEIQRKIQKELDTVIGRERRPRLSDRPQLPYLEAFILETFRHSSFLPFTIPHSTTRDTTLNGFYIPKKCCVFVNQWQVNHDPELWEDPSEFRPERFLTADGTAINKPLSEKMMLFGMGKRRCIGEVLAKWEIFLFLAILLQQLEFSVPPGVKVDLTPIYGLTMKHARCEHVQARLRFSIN
Cytochrome P450 2D6 (Homo sapiens), sequence (P10635 whole entry, looked up): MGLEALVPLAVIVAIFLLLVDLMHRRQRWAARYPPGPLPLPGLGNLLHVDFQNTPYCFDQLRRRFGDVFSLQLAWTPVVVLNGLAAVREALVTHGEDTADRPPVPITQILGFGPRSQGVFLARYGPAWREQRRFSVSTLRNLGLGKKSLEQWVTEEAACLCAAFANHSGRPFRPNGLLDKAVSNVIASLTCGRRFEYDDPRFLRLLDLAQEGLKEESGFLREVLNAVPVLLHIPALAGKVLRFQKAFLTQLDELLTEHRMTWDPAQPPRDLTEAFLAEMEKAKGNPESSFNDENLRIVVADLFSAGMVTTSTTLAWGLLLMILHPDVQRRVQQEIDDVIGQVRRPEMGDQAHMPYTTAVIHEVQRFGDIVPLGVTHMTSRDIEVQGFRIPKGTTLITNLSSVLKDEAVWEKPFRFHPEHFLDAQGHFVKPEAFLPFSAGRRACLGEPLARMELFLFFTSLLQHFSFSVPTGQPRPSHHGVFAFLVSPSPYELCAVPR
Tyrosyl-DNA phosphodiesterase 1 (Homo sapiens), sequence (Q9NUW8 whole entry, looked up): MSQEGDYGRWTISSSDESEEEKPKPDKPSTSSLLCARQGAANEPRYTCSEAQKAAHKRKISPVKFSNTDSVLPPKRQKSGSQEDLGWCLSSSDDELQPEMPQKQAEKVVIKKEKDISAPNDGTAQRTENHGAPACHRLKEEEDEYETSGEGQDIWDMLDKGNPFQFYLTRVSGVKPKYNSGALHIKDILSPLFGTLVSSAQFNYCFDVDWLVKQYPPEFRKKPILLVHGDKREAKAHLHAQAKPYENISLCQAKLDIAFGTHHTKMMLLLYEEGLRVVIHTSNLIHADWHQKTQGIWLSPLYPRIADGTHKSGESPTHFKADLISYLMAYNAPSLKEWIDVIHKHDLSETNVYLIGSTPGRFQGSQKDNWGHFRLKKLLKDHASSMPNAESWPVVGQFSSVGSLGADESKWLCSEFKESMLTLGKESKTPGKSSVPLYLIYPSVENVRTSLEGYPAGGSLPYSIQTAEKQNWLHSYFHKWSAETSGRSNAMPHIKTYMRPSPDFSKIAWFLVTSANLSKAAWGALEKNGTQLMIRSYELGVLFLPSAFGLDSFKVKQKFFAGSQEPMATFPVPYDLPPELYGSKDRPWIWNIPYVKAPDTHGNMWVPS
Cytochrome P450 2C19 (Homo sapiens), sequence (P33261 whole entry, looked up): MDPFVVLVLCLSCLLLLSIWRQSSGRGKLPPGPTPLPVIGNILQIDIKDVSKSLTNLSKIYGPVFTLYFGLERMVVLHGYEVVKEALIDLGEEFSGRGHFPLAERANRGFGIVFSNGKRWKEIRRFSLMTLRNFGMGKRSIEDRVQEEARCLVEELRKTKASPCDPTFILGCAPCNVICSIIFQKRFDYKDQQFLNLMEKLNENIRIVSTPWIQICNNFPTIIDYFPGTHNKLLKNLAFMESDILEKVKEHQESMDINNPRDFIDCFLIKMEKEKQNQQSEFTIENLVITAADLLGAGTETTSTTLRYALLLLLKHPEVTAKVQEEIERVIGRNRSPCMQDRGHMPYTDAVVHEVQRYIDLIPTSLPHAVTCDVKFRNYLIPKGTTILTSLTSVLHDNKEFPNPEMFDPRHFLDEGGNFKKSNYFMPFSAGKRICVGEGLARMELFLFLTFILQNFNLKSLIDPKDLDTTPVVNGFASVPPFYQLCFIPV

`CCOC(=O)[C@@H]1[C@@H]2c3ccccc3-c3ccccc3[C@H]2C[C@H]1O`: the Potency is above 11.4 µM in [1]; 631 nM (active) in assay [3]; above 46 µM in assay [5]; above 9.22 µM in assay [6]; 2 µM (active) in [9]. In addition, the figures for the activity change, negative = inhibition in assay [2], in assay [4] and in assay [7] were -11.4%, 2.27% and -2.11% [at 11.4 µM], respectively. Also, the compound was called inactive in [8].

For the compound `O=P(O)(O)c1ccccc1` (tested in a mixture with another compound), in [1], the Potency is above 11.4 µM. Also, the activity change, negative = inhibition in assay [2] was 2.76%; in assay [4] it was 5.01%; in assay [7], 6.51% [at 11.4 µM]. Moreover, in assay [3], the Potency result was “inactive”. Also, the activity, negative = inhibition in [10] is -0.661%. Moreover, the compound was called inactive in assay [8].

Turning to `NC(CCl)=N[C@H]1CN2CCC1CC2`, the Potency is above 11.4 µM in assay [1] and above 46 µM in assay [5]. Besides, the activity change, negative = inhibition in [2] is 5.68%; in [4], 1.17%; in assay [7], 1.59% [at 11.4 µM]. In addition, the Potency result in [3] is “inactive”. In assay [10], the activity, negative = inhibition was 13.9%. Further, the compound was classed as inactive in assay [8].

`CCN(CC)CCn1ncc2c(N)ncnc21`: the Potency in assay [1] is above 11.4 µM; in [5] it was above 46 µM. The activity change, negative = inhibition in [2] was 1.87%; in [4] it was 0.535%; in assay [7], -1.5% [at 11.4 µM]. The Potency result in [3] was “inactive”. In assay [10], the activity, negative = inhibition was -0.447%. The compound was classed as inactive in assay [8].

As for `O=C(O)CSCC(=O)O`, the Potency was above 11.4 µM in assay [1], above 46 µM in assay [5] and above 9.22 µM in assay [6]. In addition, the activity change, negative = inhibition in assay [2] is -1.42%; in [7], 8.86% [at 11.4 µM]. The Potency entry in assay [3] was “inactive”. Besides, the activity, negative = inhibition in assay [10] is 7.17%. Also, the call in assay [8] was inactive.

In the case of `N=C(N)n1cc(/C=N\N=C(N)N)cn1`, the Potency in [1] is above 11.4 µM; in assay [5] it was above 46 µM. The activity change, negative = inhibition was 8.06% in [2], 7.8% [at 2.29 µM] in assay [3], 8.05% in assay [4] and 6.38% [at 11.4 µM] in [7]. For the same compound, the activity, negative = inhibition in assay [10] was 9.59%. The outcome in assay [8] was inactive. For the same compound, in assay [11], the Potency result was “inactive”.

For the compound `NS(=O)(=O)C[C-]1C=C[CH]([Sb-]([Cl])([Cl])([Cl])([Cl])[Cl])C=C1.c1ccncc1` (configuration not stated), in assay [1], the Potency was above 11.4 µM. Also, the activity change, negative = inhibition is 2.96% in assay [2], 2.26% in assay [4] and 4.62% [at 11.4 µM] in [7]. Further, the Potency result in assay [3] is “inactive”. The activity, negative = inhibition in assay [10] was 19.7%. Also, the outcome in [8] was inactive.

With `C[C@H](CC(C#N)(c1ccccc1)c1ccccc1)N1CCCCC1`, the Potency in assay [1] was above 11.4 µM; in assay [5], above 46 µM; in [6], above 9.22 µM; in assay [11] it was 2.51 µM (active). Moreover, the activity change, negative = inhibition in assay [2] was 17%; in assay [3], 7.1% [at 2.29 µM]; in assay [7], 1.28% [at 11.4 µM]. Also, the activity, negative = inhibition in [10] is 2.01%. For the same compound, the result in [8] was inactive.

With `O=[N+]([O-])c1cc(-c2ccc([As](=O)(O)O)cc2)ccc1[As](=O)(O)O`, the Potency in assay [1] was above 11.4 µM; in [5], above 46 µM; in assay [6] it was above 9.22 µM; in assay [12], 89.1 µM (active). The activity change, negative = inhibition in assay [2] was 3.12%; in [3], -10.9% [at 2.29 µM]; in assay [7], 2.81% [at 11.4 µM]. Besides, in [10], the activity, negative = inhibition was 1.81%. Further, in [8], the outcome was inactive.

With `O=C(NCP(=O)(O)O)c1cccnc1`, the Potency is above 11.4 µM in assay [1] and above 46 µM in assay [5]. Further, the figures for the activity change, negative = inhibition in [2], in [4] and in [7] were 23.1%, 5.87% and 0.703% [at 11.4 µM], respectively. In [3], the Potency entry is “inactive”. In assay [10], the activity, negative = inhibition was 4.58%. For the same compound, the result in [8] was inactive.
